UDG counterscr: counter-screen for AID inhibitors: uracil-DNA glycosylase inhibition; Potency, µM (series often up to 115 µM), hits mostly inhibitors; 91,000 compounds, 0.14% hits; FRET deamination/UDG coupled assay, UDG read, 4 h; also: nearly all actives have a fitted effect of over 65% in size
AID inh: activation induced cytidine deaminase inhibition | Q9GZX7 | AID deamination FRET fluorescence, UDG-coupled, 4 h | Potency, µM (doses to about 115 µM), usual class: inhibitors | 91,000 compounds, 0.32% hits | AID 1347428; also: nearly all actives have a fitted effect of over 25% in size
Target sequence (Q9GZX7 whole entry, looked up): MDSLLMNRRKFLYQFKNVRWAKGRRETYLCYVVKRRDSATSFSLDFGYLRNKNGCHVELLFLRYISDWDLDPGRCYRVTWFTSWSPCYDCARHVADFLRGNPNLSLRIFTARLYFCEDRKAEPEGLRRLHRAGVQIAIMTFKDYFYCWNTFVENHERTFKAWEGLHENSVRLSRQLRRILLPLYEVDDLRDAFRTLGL
A number is an active result; – = inactive; ? = inconclusive. Only some compounds are listed: those with a hit (about 0.47% of all), similar ones and a draw of the others. Calls follow the shape of the dose curve; as a rule, active = well fitted curve in the direction sought with a large enough effect; inconclusive = small, poorly fitted or top-dose-only effect, or another doubt; inactive = no such curve, though single readings can be large; an effect the other way counts as inactive or inconclusive.

SMILES	UDG counterscr	AID inh
CNC(=O)NC(=O)C(C)Cl (stereo not given)	–	–
C[C@@H]1[C@@H]2Cc3ccc(O)cc3[C@@]1(C)CCN2CC1CC1	–	–
O=c1c2ccccc2nc(/C=C/c2cccc3ccccc23)n1-c1ccccc1Cl	89µM	?
O=C1CN(C(=O)c2cn(Cc3ccccc3)c3ccccc23)CCN1	–	–
Cc1cccc(/C=C/c2nc3ccccc3c(=O)n2-c2cccc(O)c2)c1	–	–
Cc1ccc(-n2c(/C=C\c3ccc(F)cc3)nc3ccccc3c2=O)cc1Cl	89µM	?
N[C@@H](CCl)C(=O)O	–	–
CCCNC(=O)COC(=O)c1cn(C)c2ccccc12	–	–
COCCN1CCC(O)C2CCCCC21 (stereo not given)	–	–
CC12CNCC(C)(CNC1)C2=O	50µM	?
CC(=O)C1=C(C)OC(N)=C(C(=O)OCc2ccccc2)C12C(=O)Nc1ccccc12 (stereo not given)	–	–
CN(N=O)c1ccc(O)c(O)c1	–	25µM
CN1CC[C@@]2(C)c3cc(O)ccc3N(C)C12 (stereo not given in full)	–	11µM
CCOc1ccc(CN2CCN(c3cccc(C)c3C)CC2)cc1	–	–
CCn1cc(C(=O)NC2CCC(C)CC2)c2ccccc21 (stereo not given)	–	–

Bioassay records as filed in PubChem BioAssay.
